# From ChEMBL document CHEMBL1961873, “Compounds: GSK PKIS; Assays: Nanosyn kinase panel” (2012)
# Columns and labels:
# [1] = target: Sphingosine kinase 1 (Homo sapiens) (UniProt Q9NYA1); conditions: at 1 µM;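 note: mean SPHK1 inhibition value reported from the GSK PKIS kinase panel screen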
# [2] = target: T1, Sphingosine kinase 2 (Homo sapiens) (UniProt Q9NRA0); conditions: at 0.1 µM
# T1 sequence (whole entry): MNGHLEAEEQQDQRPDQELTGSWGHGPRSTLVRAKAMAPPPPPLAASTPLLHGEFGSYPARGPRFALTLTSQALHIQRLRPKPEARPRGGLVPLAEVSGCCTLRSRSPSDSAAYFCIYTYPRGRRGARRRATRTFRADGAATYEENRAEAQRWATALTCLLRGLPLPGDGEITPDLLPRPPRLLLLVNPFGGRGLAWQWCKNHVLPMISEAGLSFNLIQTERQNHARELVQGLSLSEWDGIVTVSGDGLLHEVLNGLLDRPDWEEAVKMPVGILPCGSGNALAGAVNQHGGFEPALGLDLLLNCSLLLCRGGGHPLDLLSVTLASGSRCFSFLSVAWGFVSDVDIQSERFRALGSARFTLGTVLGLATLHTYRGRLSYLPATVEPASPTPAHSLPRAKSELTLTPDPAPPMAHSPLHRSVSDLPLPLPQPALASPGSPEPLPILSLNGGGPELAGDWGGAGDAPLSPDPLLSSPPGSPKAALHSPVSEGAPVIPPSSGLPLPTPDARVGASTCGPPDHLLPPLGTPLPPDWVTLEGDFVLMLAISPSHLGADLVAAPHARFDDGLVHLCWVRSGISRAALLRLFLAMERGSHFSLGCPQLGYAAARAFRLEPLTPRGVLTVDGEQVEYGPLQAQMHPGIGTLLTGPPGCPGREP
# [3] = target: T1, Sphingosine kinase 2 (Homo sapiens); conditions: at 1 µM
# [4] = target: Casein kinase II subunit alpha (Homo sapiens) (UniProt P68400); conditions: at 0.1 µM
# Casein kinase II subunit alpha (Homo sapiens), sequence (P68400 whole entry, looked up): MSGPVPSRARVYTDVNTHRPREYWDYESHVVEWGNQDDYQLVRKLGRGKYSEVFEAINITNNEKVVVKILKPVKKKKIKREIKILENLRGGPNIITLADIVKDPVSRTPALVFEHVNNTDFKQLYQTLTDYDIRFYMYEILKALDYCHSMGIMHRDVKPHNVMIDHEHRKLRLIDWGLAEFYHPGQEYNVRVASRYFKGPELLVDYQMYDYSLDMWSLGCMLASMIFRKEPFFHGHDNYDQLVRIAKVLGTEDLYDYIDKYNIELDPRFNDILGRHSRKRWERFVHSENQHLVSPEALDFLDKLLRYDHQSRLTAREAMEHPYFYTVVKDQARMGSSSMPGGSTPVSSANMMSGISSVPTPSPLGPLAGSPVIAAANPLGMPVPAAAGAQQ
# [5] = target: Casein kinase II subunit alpha (Homo sapiens) (UniProt P68400); conditions: at 1 µM
# [6] = target: T2, Inhibitor of nuclear factor kappa-B kinase subunit alpha (Homo sapiens) (UniProt O15111); conditions: at 0.1 µM
# T2 sequence (whole entry): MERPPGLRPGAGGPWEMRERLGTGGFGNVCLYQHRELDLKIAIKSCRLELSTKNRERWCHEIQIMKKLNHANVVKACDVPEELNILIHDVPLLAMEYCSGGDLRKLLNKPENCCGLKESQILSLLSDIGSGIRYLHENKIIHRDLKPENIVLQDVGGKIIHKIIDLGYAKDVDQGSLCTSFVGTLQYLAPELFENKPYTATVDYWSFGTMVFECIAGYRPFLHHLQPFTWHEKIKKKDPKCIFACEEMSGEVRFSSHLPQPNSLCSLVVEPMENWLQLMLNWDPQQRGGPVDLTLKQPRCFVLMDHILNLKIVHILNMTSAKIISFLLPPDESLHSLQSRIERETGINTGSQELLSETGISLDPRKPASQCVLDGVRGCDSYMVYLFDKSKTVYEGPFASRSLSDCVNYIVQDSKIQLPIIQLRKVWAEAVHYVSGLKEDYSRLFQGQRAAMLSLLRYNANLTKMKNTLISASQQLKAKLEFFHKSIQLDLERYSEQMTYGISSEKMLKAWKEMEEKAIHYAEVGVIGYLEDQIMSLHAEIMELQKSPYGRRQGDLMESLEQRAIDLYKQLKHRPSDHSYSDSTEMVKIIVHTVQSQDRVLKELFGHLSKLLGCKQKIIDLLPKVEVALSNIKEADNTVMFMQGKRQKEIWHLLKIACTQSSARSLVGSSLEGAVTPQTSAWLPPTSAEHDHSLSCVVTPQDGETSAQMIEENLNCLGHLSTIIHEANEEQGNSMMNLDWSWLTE
# [7] = target: T2, Inhibitor of nuclear factor kappa-B kinase subunit alpha (Homo sapiens); conditions: at 1 µM
# [8] = target: T3, Inhibitor of nuclear factor kappa-B kinase subunit beta (Homo sapiens) (UniProt O14920); conditions: at 0.1 µM
# T3 sequence (whole entry): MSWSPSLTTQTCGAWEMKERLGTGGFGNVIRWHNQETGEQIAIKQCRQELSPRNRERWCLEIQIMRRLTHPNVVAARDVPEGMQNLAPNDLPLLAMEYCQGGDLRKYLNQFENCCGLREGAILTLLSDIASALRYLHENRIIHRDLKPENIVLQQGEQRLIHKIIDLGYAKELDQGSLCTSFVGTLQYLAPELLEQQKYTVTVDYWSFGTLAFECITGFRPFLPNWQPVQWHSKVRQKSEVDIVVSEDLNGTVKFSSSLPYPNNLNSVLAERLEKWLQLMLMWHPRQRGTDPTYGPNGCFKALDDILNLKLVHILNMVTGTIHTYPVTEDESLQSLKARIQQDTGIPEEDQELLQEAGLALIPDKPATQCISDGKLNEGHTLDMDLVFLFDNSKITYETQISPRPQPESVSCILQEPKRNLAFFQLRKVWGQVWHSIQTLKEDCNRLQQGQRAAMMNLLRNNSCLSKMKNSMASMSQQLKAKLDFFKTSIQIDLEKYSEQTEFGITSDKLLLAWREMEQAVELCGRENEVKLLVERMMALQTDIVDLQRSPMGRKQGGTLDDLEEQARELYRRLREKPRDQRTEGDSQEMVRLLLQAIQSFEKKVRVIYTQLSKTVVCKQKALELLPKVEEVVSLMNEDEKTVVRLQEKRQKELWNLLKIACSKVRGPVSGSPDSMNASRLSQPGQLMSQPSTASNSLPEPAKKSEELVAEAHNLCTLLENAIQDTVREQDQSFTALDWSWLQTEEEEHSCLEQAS
# [9] = target: T3, Inhibitor of nuclear factor kappa-B kinase subunit beta (Homo sapiens); conditions: at 1 µM
# [10] = target: T4, Inhibitor of nuclear factor kappa-B kinase subunit epsilon (Homo sapiens) (UniProt Q14164); conditions: at 0.1 µM
# T4 sequence (whole entry): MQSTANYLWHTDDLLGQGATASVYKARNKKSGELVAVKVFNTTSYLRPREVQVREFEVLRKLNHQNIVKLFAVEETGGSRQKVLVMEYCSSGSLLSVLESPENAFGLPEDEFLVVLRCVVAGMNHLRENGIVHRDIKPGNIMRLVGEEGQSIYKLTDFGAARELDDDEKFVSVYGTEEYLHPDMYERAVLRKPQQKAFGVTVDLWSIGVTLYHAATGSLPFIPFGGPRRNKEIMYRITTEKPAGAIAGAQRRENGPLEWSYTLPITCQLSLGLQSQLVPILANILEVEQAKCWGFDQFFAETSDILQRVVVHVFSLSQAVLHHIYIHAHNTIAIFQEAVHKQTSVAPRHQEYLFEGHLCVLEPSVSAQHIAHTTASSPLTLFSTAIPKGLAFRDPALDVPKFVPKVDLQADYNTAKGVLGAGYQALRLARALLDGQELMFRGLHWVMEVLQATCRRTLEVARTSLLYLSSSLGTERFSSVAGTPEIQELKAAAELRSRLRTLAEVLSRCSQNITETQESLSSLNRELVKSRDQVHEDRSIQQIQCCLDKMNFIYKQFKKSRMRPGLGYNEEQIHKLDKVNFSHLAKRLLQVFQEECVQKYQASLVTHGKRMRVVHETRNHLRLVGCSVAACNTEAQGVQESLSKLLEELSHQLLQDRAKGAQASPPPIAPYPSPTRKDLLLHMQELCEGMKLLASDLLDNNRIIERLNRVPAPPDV
# [11] = target: T4, Inhibitor of nuclear factor kappa-B kinase subunit epsilon (Homo sapiens); conditions: at 1 µM
# [12] = target: T5, Serine/threonine-protein kinase Nek1 (Homo sapiens) (UniProt Q96PY6); conditions: at 0.1 µM
# T5 sequence (whole entry): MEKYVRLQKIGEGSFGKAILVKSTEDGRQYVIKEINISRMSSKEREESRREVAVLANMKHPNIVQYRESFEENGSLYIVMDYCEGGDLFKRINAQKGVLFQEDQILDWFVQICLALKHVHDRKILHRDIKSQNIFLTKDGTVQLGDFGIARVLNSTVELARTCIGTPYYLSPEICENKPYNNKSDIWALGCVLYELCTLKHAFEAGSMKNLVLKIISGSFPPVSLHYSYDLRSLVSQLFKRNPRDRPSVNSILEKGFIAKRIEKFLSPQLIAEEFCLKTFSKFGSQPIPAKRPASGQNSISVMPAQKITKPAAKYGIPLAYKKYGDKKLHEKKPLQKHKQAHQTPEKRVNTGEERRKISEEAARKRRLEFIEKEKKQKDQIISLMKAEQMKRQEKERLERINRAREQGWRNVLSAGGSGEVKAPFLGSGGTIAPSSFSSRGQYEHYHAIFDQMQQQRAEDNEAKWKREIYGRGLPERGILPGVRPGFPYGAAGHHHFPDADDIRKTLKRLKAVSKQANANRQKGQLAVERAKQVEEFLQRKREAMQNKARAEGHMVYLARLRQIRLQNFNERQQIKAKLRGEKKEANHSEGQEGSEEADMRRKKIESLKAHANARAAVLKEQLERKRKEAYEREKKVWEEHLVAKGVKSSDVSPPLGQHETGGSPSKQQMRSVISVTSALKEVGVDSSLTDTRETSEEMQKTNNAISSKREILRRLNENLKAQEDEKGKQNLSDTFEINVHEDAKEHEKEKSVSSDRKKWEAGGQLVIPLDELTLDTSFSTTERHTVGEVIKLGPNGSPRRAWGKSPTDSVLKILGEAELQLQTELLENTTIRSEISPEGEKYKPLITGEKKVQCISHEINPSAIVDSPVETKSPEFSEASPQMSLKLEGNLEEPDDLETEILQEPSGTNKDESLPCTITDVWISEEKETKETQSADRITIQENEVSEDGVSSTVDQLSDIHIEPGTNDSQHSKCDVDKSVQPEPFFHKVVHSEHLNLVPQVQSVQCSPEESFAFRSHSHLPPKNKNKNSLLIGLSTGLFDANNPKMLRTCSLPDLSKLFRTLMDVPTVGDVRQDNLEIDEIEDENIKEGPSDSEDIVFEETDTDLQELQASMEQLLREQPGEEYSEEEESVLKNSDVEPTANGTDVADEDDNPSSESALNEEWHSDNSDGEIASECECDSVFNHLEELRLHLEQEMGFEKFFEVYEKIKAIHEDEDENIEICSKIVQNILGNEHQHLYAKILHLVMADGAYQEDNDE
# [13] = target: T5, Serine/threonine-protein kinase Nek1 (Homo sapiens); conditions: at 1 µM
# [14] = target: T6, Serine/threonine-protein kinase Nek2 (Homo sapiens) (UniProt P51955); conditions: at 0.1 µM
# T6 sequence (whole entry): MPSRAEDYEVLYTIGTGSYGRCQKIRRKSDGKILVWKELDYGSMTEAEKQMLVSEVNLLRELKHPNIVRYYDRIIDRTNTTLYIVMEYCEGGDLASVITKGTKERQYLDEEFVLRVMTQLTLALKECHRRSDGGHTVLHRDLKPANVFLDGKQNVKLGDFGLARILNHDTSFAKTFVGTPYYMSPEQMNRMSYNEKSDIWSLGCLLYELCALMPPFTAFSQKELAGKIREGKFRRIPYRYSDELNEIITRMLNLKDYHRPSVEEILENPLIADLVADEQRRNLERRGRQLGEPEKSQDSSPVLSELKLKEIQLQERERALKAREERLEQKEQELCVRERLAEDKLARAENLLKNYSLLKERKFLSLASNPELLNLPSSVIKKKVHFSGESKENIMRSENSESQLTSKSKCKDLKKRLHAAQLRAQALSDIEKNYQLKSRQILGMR
# [15] = target: T6, Serine/threonine-protein kinase Nek2 (Homo sapiens); conditions: at 1 µM
# [16] = target: Serine/threonine-protein kinase Nek6 (Homo sapiens) (UniProt Q9HC98); conditions: at 0.1 µM
# Serine/threonine-protein kinase Nek6 (Homo sapiens), sequence (Q9HC98 whole entry): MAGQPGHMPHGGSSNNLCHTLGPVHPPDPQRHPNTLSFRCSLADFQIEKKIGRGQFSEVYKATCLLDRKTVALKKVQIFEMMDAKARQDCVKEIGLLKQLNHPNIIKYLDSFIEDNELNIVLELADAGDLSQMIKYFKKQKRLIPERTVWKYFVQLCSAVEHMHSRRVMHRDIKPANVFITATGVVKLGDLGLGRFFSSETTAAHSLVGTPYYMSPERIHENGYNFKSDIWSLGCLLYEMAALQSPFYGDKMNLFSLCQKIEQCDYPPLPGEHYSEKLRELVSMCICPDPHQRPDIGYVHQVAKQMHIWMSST
# [17] = target: Serine/threonine-protein kinase Nek6 (Homo sapiens) (UniProt Q9HC98); conditions: at 1 µM
# [18] = target: Serine/threonine-protein kinase Nek7 (Homo sapiens) (UniProt Q8TDX7); conditions: at 0.1 µM
# Serine/threonine-protein kinase Nek7 (Homo sapiens), sequence (Q8TDX7 whole entry, looked up): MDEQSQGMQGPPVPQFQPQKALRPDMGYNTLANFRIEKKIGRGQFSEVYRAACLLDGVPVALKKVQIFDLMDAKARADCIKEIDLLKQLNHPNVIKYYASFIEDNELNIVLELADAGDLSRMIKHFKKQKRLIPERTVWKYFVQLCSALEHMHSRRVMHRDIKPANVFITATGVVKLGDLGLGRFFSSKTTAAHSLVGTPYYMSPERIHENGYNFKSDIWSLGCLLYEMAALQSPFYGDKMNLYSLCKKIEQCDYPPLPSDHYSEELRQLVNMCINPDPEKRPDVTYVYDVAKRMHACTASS
# [19] = target: Serine/threonine-protein kinase Nek7 (Homo sapiens) (UniProt Q8TDX7); conditions: at 1 µM
# [20] = target: T7, Serine/threonine-protein kinase Nek9 (Homo sapiens) (UniProt Q8TD19); conditions: at 0.1 µM;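 note: reported value is the mean percent inhibition of NEK9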
# T7 sequence (whole entry): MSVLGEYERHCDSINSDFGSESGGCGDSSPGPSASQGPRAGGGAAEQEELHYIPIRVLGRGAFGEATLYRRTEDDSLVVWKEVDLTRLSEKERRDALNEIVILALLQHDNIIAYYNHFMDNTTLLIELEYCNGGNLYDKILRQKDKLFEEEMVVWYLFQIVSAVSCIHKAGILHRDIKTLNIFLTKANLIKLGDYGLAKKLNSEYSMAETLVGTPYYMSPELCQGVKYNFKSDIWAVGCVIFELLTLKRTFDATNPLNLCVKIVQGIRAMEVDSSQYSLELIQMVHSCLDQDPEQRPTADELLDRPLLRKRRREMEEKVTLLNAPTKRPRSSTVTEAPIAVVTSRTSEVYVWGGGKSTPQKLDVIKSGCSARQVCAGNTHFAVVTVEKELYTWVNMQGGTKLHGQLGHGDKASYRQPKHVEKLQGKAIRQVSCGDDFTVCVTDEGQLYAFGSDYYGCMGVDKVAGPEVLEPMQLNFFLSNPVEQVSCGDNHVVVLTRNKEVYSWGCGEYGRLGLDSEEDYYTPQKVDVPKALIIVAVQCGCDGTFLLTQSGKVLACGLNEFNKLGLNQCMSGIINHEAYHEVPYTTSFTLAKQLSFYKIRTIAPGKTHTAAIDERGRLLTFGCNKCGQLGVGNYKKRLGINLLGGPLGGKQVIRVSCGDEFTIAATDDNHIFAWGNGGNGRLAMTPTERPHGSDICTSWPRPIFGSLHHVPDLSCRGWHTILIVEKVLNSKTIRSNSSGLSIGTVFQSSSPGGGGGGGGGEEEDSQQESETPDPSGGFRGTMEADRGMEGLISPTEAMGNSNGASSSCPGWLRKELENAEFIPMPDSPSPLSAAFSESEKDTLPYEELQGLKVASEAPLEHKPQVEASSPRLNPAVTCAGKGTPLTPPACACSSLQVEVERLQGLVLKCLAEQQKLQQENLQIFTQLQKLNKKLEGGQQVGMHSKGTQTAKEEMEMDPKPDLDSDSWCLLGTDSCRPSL
# Sphingosine kinase 1 (Homo sapiens), sequence (Q9NYA1 whole entry): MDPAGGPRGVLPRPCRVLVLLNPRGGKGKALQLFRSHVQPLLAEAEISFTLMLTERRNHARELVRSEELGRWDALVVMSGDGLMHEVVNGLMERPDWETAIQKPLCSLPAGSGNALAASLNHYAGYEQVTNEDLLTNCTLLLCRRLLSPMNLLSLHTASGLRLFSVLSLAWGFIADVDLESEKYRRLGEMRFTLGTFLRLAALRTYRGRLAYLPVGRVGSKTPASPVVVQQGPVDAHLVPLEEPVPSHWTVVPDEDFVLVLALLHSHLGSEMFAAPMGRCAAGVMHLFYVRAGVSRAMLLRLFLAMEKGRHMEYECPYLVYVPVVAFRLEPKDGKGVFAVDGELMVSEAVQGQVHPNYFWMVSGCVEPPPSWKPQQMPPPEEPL
smiles,measurement,setting,value
COc1cccc(-n2nc(C)c3c(N/N=C(\C)c4ccncc4)ncnc32)c1,inhibition,[1],2.22%
same,inhibition,[2],0.03%
same,inhibition,[3],0%
same,inhibition,[4],2.16%
same,inhibition,[5],6.88%
same,inhibition,[6],1.96%
same,inhibition,[7],-2.68%
same,inhibition,[8],1.3%
same,inhibition,[9],1.94%
same,inhibition,[10],-1.8%
same,inhibition,[11],1.16%
same,inhibition,[12],1.7%
same,inhibition,[13],-0.2%
same,inhibition,[14],1.96%
same,inhibition,[15],-1.21%
same,inhibition,[16],1.56%
same,inhibition,[17],1.26%
same,inhibition,[18],0.76%
same,inhibition,[19],2.39%
same,inhibition,[20],4.23%
